PubChem BioAssay (NCATS)
Inconclusive results are not listed. Entries that show only a call come without a potency. A number with no mark means an inactive call. Activity calls are given as the source filed them. The call rests on the fitted dose curve; in most records, active means well fitted curve in the direction sought with a large enough effect; inconclusive means small, poorly fitted or top-dose-only effect, or another doubt; inactive means no such curve, though single readings can be large; an effect the other way counts as inactive or inconclusive.

Experiments:
[1] = qHTS of pediatric cancer cell lines to identify multiple opportunities for drug repurposing: Primary screen for Saos-2 cells (AID 1347097); further: nearly all actives have a fitted effect of over 40% in size
How it was run: (§1)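 Cells plated at 500-1,000/well in growth medium, compounds added after 5 h. MIPE tested at 11 points (from 0.78 nM), NPC at 8 points (from 0.59 nM). CellTiter-Glo luminescence after 48 h; concentration-response curves from primary screen.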

[2] = qHTS of pediatric cancer cell lines to identify multiple opportunities for drug repurposing: Primary screen for SK-N-SH cells (AID 1347098); further: nearly all actives have a fitted effect of over 65% in size;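 on activity change, negative = cytotoxic: DMSO served as neutral control and bortezomib at 2.3 µM as positive control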
How it was run: (§2)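 Cells (500-1,000/well) rested 5 h, then received compounds for 48 h; metabolically active cells were measured by CellTiter-Glo luminescence. Final concentrations spanned up to 46 µM (MIPE, 11-point) or 0.59 nM-46 µM (NPC, 8-point) in primary screens, 11-point in follow-ups.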

[3] = qHTS of pediatric cancer cell lines to identify multiple opportunities for drug repurposing: Primary screen for NB1643 cells (AID 1347099); further: nearly all actives have a fitted effect of over 50% in size
How it was run: as §1

[4] = qHTS of pediatric cancer cell lines to identify multiple opportunities for drug repurposing: Primary screen for LAN-5 cells (AID 1347100)
How it was run: (§3)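 Cells (500-1,000/well) in growth media were settled 5 h at 37 degrees C, then given compounds for 48 h. Viability was read as CellTiter-Glo luminescence. Primary runs used MIPE at 11 points (0.78 nM-46 µM) and NPC at 8 points (0.59 nM-46 µM); follow-ups used 11 points.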

[5] = qHTS of pediatric cancer cell lines to identify multiple opportunities for drug repurposing: Primary screen for BT-12 cells (AID 1347101); further: nearly all actives have a fitted effect of over 25% in size
How it was run: as §2

[6] = qHTS of pediatric cancer cell lines to identify multiple opportunities for drug repurposing: Primary screen for Rh18 cells (AID 1347102); further: nearly all actives have a fitted effect of over 65% in size
How it was run: as §3

[7] = qHTS of pediatric cancer cell lines to identify multiple opportunities for drug repurposing: Primary screen for OHS-50 cells (AID 1347103); further: nearly all actives have a fitted effect of over 40% in size
How it was run: as §2

[8] = qHTS of pediatric cancer cell lines to identify multiple opportunities for drug repurposing: Primary screen for RD cells (AID 1347104); further: nearly all actives have a fitted effect of over 55% in size
How it was run: as §1

[9] = qHTS of pediatric cancer cell lines to identify multiple opportunities for drug repurposing: Primary screen for MG 63 (6-TG R) cells (AID 1347105); further: nearly all actives have a fitted effect of over 50% in size
How it was run: as §1

[10] = qHTS of pediatric cancer cell lines to identify multiple opportunities for drug repurposing: Primary screen for control Hh wild type fibroblast cells (AID 1347106); further: nearly all actives have a fitted effect of over 55% in size;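 on activity change, negative = cytotoxic: series mostly up to about 46 µM; a drop in luminescence marks cytotoxicity and a rise apparent proliferation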
How it was run: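 Viability after 48 h compound treatment at 37C, 500-1,000 cells/well, read as ATP luminescence with CellTiter-Glo. Primary screens used 11-point (MIPE, 0.78 nM-46 µM) or 8-point (NPC, 0.59 nM-46 µM) final concentrations; follow-up screens used 11-point dilutions.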
Potency means the concentration at half of the fitted maximal effect.

Structure (SMILES) | Potency [1] | Potency [2] | Potency [3] | Potency [4] | Potency [5] | Potency [6] | Potency [7] | Potency [8] | Potency [9] | Potency [10] | activity change, negative = cytotoxic [1] | activity change, negative = cytotoxic [2] | activity change, negative = cytotoxic [3] | activity change, negative = cytotoxic [4] | activity change, negative = cytotoxic [5] | activity change, negative = cytotoxic [6] | activity change, negative = cytotoxic [7] | activity change, negative = cytotoxic [8] | activity change, negative = cytotoxic [9] | activity change, negative = cytotoxic [10]
Cc1c(C(C)C)c(=O)n(-c2ccccc2)n1C | inactive | inactive | inactive | inactive | inactive | inactive | inactive | inactive | inactive | inactive |  |  |  |  |  |  |  |  |  | 
Cc1cc2c(cc1CC(=O)c1sccc1S(=O)(=O)Nc1onc(C)c1Cl)OCO2 | inactive | inactive | inactive | inactive | inactive | inactive | inactive | inactive | inactive | inactive |  |  |  |  |  |  |  |  |  | 
C[C@]12C=CC(=O)C=C1[C@@H](F)C[C@@H]1[C@@H]2[C@@H](O)C[C@@]2(C)[C@H]1CC[C@]2(O)C(=O)CO | inactive | inactive | inactive | inactive | inactive | inactive | inactive | inactive | inactive | inactive |  |  |  |  |  |  |  |  |  | 
C[C@H](CCC(=O)O)[C@H]1CC[C@H]2[C@@H]3C(=O)C[C@@H]4CC(=O)CC[C@]4(C)[C@H]3CC(=O)[C@]12C | inactive | inactive | inactive | inactive | inactive | inactive | inactive | inactive | inactive | inactive |  |  |  |  |  |  |  |  |  | 
NC[C@H]1O[C@H](O[C@H]2[C@H](O[C@@H]3O[C@H](CO)[C@@H](O)[C@H]3O)C(O)[C@H](N)C[C@@H]2N)[C@H](N)[C@@H](O)[C@@H]1O (stereo not given in full) |  |  |  |  |  |  |  |  |  |  | -4.84% [at 9.22 µM] | 19.9% [at 11.4 µM] | 0% [at 9.22 µM] | 25.3% [at 9.22 µM] | 7.42% [at 11.5 µM] | 31.2% [at 9.22 µM] | 7.33% [at 11.5 µM] | 14% [at 9.22 µM] | -2.08% [at 9.22 µM] | -1.08% [at 9.22 µM]
CN(C)C(=S)SC(=S)N(C)C | 1060 nM (active) | 1940 nM (active) | 2990 nM (active) | 1330 nM (active) | 1230 nM (active) | 1880 nM (active) | 8710 nM (active) | 944 nM (active) | 4220 nM (active) | 1190 nM (active) |  |  |  |  |  |  |  |  |  | 
CC[N+](CC)(CCNC(=O)C(=O)NCC[N+](CC)(CC)Cc1ccccc1Cl)Cc1ccccc1Cl | inactive | inactive | inactive | inactive | inactive | inactive | inactive | inactive | inactive | inactive |  |  |  |  |  |  |  |  |  | 
C[C@H](O)C(=O)Nc1c(I)c(C(=O)NC(CO)CO)c(I)c(C(=O)NC(CO)CO)c1I | inactive | inactive | inactive | inactive | inactive | inactive | inactive | inactive | inactive | inactive |  |  |  |  |  |  |  |  |  | 
CCCCCCCCCCCCCCCCCC(=O)OCC(O)CO (stereo not given) | inactive | inactive | inactive | inactive | inactive | inactive | inactive | inactive | inactive | inactive |  |  |  |  |  |  |  |  |  | 
CC(O)(P(=O)(O)O)P(=O)(O)O | inactive | inactive | inactive | inactive | inactive | inactive | inactive | inactive | inactive | inactive |  |  |  |  |  |  |  |  |  | 
COc1c2occc2c(OC)c2c(=O)cc(C)oc12 | inactive | inactive | inactive | inactive | inactive | inactive | inactive | inactive | inactive | inactive |  |  |  |  |  |  |  |  |  | 
O=C1c2ccccc2C(=O)C1c1ccccc1 | inactive | inactive | inactive | inactive | inactive | inactive | inactive | inactive | inactive | inactive |  |  |  |  |  |  |  |  |  | 
CC1(C)OC[C@@H](COC(=O)CCc2ccc(OC[C@@H](O)CNCCNC(=O)N3CCOCC3)cc2)O1 | inactive | inactive | inactive | inactive | inactive | inactive | inactive | inactive | inactive | inactive |  |  |  |  |  |  |  |  |  | 
CC(O)C(=O)O (stereo not given) | inactive | inactive | inactive | inactive | inactive | inactive | inactive | inactive | inactive | inactive |  |  |  |  |  |  |  |  |  | 
C=CCc1ccc(O)c(OC)c1 | inactive | inactive | inactive | inactive | inactive | inactive | inactive | inactive | inactive | inactive |  |  |  |  |  |  |  |  |  | 
CCCCc1nc(Cl)c(CO)n1Cc1ccc(-c2ccccc2-c2nn[nH]n2)cc1 | inactive | inactive | inactive | inactive | inactive | inactive | inactive | inactive | inactive | inactive |  |  |  |  |  |  |  |  |  | 
CCN1CCC[C@H]1CNC(=O)c1c(OC)ccc(Br)c1OC | inactive | inactive | inactive | inactive | inactive | inactive | inactive | inactive | inactive | inactive |  |  |  |  |  |  |  |  |  | 
CC(C)(Oc1ccc(Cl)cc1)C(=O)O | inactive | inactive | inactive | inactive | inactive | inactive | inactive | inactive | inactive | inactive |  |  |  |  |  |  |  |  |  | 
CC(=O)OCC(=O)NCCCOc1cccc(CN2CCCCC2)c1 | inactive | inactive | inactive | inactive | inactive | inactive | inactive | inactive | inactive | inactive |  |  |  |  |  |  |  |  |  | 
